# The panel holds about 83,000 compounds, 20% with a hit somewhere; the sample as a whole holds those more often.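 Each cell line was grown in a 96-well plate and treated with one concentration of compound for 48 hours. Values below 10 were considered active.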 A number with no mark means an inactive call. Activity calls are given as the source filed them.
# What was measured:
# Assay in all cases: NCI-60 one-dose screen, 48 h (100 = growth as untreated, 0 = no growth, -100 = all killed)
# Conditions in all cases: 10 µM unless noted
# HT29 colon = test system: HT29 colon
# SNB-75 CNS = test system: SNB-75 CNS
# SNB-19 CNS = test system: SNB-19 CNS
# U251 CNS = test system: U251 CNS
# PC-3 prostate = test system: PC-3 prostate
# SK-MEL-5 melanoma = test system: SK-MEL-5 melanoma
# LOX IMVI melanoma = test system: LOX IMVI melanoma
# SK-MEL-28 melanoma = test system: SK-MEL-28 melanoma
# UACC-62 melanoma = test system: UACC-62 melanoma
Compound,growth (HT29 colon),growth (SNB-75 CNS),growth (SNB-19 CNS),growth (U251 CNS),growth (PC-3 prostate),growth (SK-MEL-5 melanoma),growth (LOX IMVI melanoma),growth (SK-MEL-28 melanoma),growth (UACC-62 melanoma)
Cc1nn2c(/C=C3/C(=O)Nc4cc(Cl)ccc43)c(-c3ccccc3)nc2s1,36.6%,-20.2% (active),54%,-19.9% (active),51.1%,-24.7% (active),-33.3% (active),-49.4% (active),
CCOC1Oc2ccccc2C(=O)/C1=N/c1nccs1 (configuration not stated),105%,75.1%,91.7%,82%,67.8%,101%,85.2%,99.9%,78.7%
Nc1nc(Nc2ccccc2SSc2ccccc2Nc2nc(N)nc(-c3cccc(Cl)c3)n2)nc(-c2cccc(Cl)c2)n1,104%,,96.1%,78.5%,83.9%,95.5%,61.7%,102%,86.2%
N#Cc1c(NC(=O)c2ccco2)[n+]([O-])c2ccccc2[n+]1[O-],109%,104%,96.8%,106%,130%,91%,98.3%,104%,81%
O=C(c1ccc(Cl)cc1)c1ccc(Cl)cc1,102%,112%,109%,,110%,96.4%,103%,106%,103%
CCN(CC)c1ccc(/C=C/C(=O)c2cccc(NS(C)(=O)=O)c2)cc1,5.36% (active),48.4%,74.6%,41.6%,,39.6%,15%,72.5%,36.1%
CCCCCCCSc1ncnc2[nH]ncc12,89.3%,59.3%,80.9%,38.3%,78.8%,92.4%,65.9%,106%,76.6%
O=C(Nc1ccc2c(c1)C(=O)c1ccccc1-2)c1ccccc1,35.8%,86.6%,73%,-13.9% (active),92.9%,97.9%,73.2%,105%,90.2%
Oc1ccc(/C=N/Nc2nc3ccccc3s2)c(O)c1,67.3%,28.5%,52.5%,25.4%,32.5%,40.8%,21.3%,50.7%,35.8%
COc1ccc(-c2cnc(SCC(=O)Nc3ccc(-c4nc5ccccc5s4)cc3)n2-c2ccc(OC)cc2)cc1,92.7%,93.5%,98.8%,109%,97%,,95.2%,120%,93.2%
NC(=O)c1cc(Cl)ccc1NC(=O)c1ccccc1-c1ccccc1,9.11% (active),-5.88% (active),31.9%,21.4%,23.5%,26.4%,28.9%,41.5%,18.6%
COC(=O)CC1=C(c2ccc([N+](=O)[O-])cc2)CCC1=O,107%,82%,109%,103%,91.9%,103%,94.6%,109%,

# Source: PubChem BioAssay (NCI)
